Rows were chosen to be rich in hits. Some 10% of all compounds tested hit in one or more screens of this group.
KB-3-1 cytotox: qHTS assay for MDR1-selective chemotherapeutics: Primary screen using the parental adenocarcinoma cell KB-3-1 | AID 1347075, 2019 | Potency, µM (highest dose often 46.1 µM), hits mostly cytotoxic | KB-3-1 viability, CellTiter-Glo ATP luminescence, 72 h | hit rate 1.4% among 400,000; note: % is set by controls: 0 for no effect and ±100 for the full control effect; nearly all actives have a fitted effect of over 60% in size
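Viability of parental KB-3-1 cells, measured by CellTiter-Glo luminescence, followed a 72 h incubation at 37 °C with pinned compounds in phenol-red-free DMEM containing 10% FBS.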
VP16 counter: VP16 counterscreen qHTS for inhibitors of ROR gamma transcriptional activity; Drosophila S2 Gal4-VP16 UAS-luciferase, luminescence, 20 h; Potency, µM (highest dose often 53.6 µM), without a hit: at the highest dose activity, negative = inhibition, most hits filed as inhibitors; hit rate 3.5% among 310,000; AID 2546, 2010;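 note: Gal4-VP16 expression switched on by copper sulfate through the metallothionein promoter; % is set by controls: 0 for no effect and ±100 for the full control effect; nearly all actives have a fitted effect of over 50% in size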
MCF10A rereplic: A quantitative high throughput screen for small molecules that induce DNA re-replication in MCF 10a normal breast cells; MCF 10A DNA re-replication, Hoechst nuclear intensity, 48 h; Potency, µM (doses to about 46.1 µM), for the others: at the top dose activity, positive = re-replication, actives largely listed as activators; hit rate 2.9% among 350,000; AID 624296, 2012; note: % of control where 0% means no effect; nearly all actives have a fitted effect of over 50% in size
SW480 rereplic: A quantitative high throughput screen for small molecules that induce DNA re-replication in SW480 colon adenocarcinoma cells; Potency, µM (highest dose often 46.1 µM), for the others: top-dose re-replication activation, usual class: activators; SW480 DNA re-replication, Hoechst DNA content imaging, 48 h; hit rate 1.8% among 340,000; note: % of control where 0% means no effect; nearly all actives have a fitted effect of over 55% in size
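250 cells/well; 23 nL cpd via pin tool; 48 hr, 37 C, 5% CO2; Hoechst 40 min; imager read of total nuclear intensity, ex 405/em 500-530 nm.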
KB-V1 MDR tox: qHTS assay for MDR1-selective chemotherapeutics: Primary screen using the drug-selected MDR subline cells KB-V1. AID 1347076, 2019. KB-V1 MDR cells viability, CellTiter-Glo, 72 h. hit rate 3.4% among 400,000. Potency, µM (titrated, usually from 46.1 µM), most hits filed as cytotoxic; note: % is set by controls: 0 for no effect and ±100 for the full control effect; nearly all actives have a fitted effect of over 60% in size
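KB-V1 cells (P-gp-expressing MDR subline of KB-3-1) in phenol-red-free DMEM with 10% FBS were exposed to library compounds over a concentration series for 72 h at 37 degrees C. Viability read by CellTiter-Glo luminescence; concentration-effect curves fitted after normalization.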
RORgamma inh: qHTS for inhibitors of ROR gamma transcriptional activity. Nuclear receptor ROR-gamma (Mus musculus), P51450. Potency, µM (doses to about 53.6 µM), inactives show at the top dose activity change, negative = inhibition, usual class: inhibitors. Drosophila S2 Gal4-RORgamma UAS-luciferase reporter, 20 h. hit rate 5.4% among 310,000; note: % is set by controls: 0 for no effect and ±100 for the full control effect; nearly all actives have a fitted effect of over 60% in size
Target sequence (P51450 whole entry, looked up, the tested form may be a part): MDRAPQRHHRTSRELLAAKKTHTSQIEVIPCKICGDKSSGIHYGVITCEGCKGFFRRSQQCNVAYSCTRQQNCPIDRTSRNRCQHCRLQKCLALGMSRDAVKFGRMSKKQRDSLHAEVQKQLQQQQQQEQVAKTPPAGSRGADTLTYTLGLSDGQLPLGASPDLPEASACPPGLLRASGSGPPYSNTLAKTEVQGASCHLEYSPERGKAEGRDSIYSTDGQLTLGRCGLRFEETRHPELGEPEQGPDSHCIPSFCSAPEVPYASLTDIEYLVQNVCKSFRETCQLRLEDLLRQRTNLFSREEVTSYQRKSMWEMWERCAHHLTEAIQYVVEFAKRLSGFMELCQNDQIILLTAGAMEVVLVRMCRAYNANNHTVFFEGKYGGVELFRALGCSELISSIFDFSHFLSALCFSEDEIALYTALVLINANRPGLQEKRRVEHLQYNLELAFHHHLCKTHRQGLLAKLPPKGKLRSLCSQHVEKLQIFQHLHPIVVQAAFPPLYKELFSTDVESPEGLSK
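In this cell-based reporter format, copper sulfate (700 uM final) drives Gal4–ROR gamma fusion expression from a metallothionein promoter in Drosophila Schneider cells; compounds preincubated 1 hr, reporter read after 20 hr at ambient temperature.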
The depositor's hits bear a star; [ ] = dose if it differs, or a comment. Calls come from the whole dose curve; as a rule, active = well fitted curve in the direction sought with a large enough effect; inconclusive = small, poorly fitted or top-dose-only effect, or another doubt; inactive = no such curve, though single readings can be large; an effect the other way counts as inactive or inconclusive. Potency is the fitted concentration of half-maximal effect.

What do the screens show for `N=c1c(C(=O)NCc2ccco2)cc2c(=O)n3ccccc3nc2n1CCc1ccccc1`?
KB-3-1 cytotox: 18µM*; VP16 counter: -7%; MCF10A rereplic: 8.2µM*; SW480 rereplic: 13µM*; KB-V1 MDR tox: 21µM*; RORgamma inh: 31%

What do the screens show for `CCCc1nc2sc3c(c2c(=O)n1NC(=O)c1ccco1)CC(C)(C)OC3`?
KB-3-1 cytotox: inactive; VP16 counter: -2%; MCF10A rereplic: 17%; SW480 rereplic: 14%; KB-V1 MDR tox: inactive; RORgamma inh: 16%

What do the screens show for `CCN(Cc1ccccc1)C(=O)C1CCN(Cc2ccc(OC)c(OC)c2OC)CC1`?
KB-3-1 cytotox: inactive; VP16 counter: -1%; MCF10A rereplic: -1%; SW480 rereplic: -4%; KB-V1 MDR tox: 8.2µM*; RORgamma inh: -6%

How did COc1ccc(CNc2ncnc3ccc(-c4c(C)noc4C)cc23)cc1 do in these assays?
VP16 counter: -4%; RORgamma inh: -1%

Results for CCSC1=NS(=O)(=O)c2ccccc21 ?
KB-3-1 cytotox: inactive; KB-V1 MDR tox: inconclusive

How did Fc1cccc(NC(=S)NCc2ccccn2)c1 do in these assays?
KB-3-1 cytotox: inactive; VP16 counter: inconclusive; MCF10A rereplic: 7%; SW480 rereplic: -7%; KB-V1 MDR tox: inactive; RORgamma inh: -36%[10 µM]

What do the screens show for `CCN(CC)C(=O)CSc1nnc(-c2ccccc2)o1`?
KB-3-1 cytotox: inactive; VP16 counter: -7%; MCF10A rereplic: 5.2µM*; SW480 rereplic: inconclusive; KB-V1 MDR tox: inactive; RORgamma inh: -13%

Results for Cc1ccc(C2CC(c3ccccc3)=NN2C(=S)Nc2ccccc2)o1 (stereo not given) ?
KB-3-1 cytotox: 5.8µM*; VP16 counter: -26%; MCF10A rereplic: 5.2µM*; SW480 rereplic: 12µM*; KB-V1 MDR tox: 5.2µM*; RORgamma inh: 0%

Results for Cc1cccc(-c2nnc(C3CCN(S(=O)(=O)c4cccc(Cl)c4)CC3)o2)c1 ?
KB-3-1 cytotox: inactive; KB-V1 MDR tox: inactive

How did CC(C)(C)NC(=O)C(c1ccccc1)n1c(=O)c(-c2cc3ccccc3[nH]2)nc2ccccc21 (stereo not given) do in these assays?
KB-3-1 cytotox: inconclusive; KB-V1 MDR tox: 23µM*

Results for O=C(NNc1nc2cc3c(cc2s1)OCCO3)c1ccc(F)cc1 ?
KB-3-1 cytotox: inconclusive; VP16 counter: inconclusive; MCF10A rereplic: 0.26µM*; SW480 rereplic: -28%; KB-V1 MDR tox: inconclusive; RORgamma inh: 2.8µM*

How did CN(C)c1ccc(NC(=S)NC23CC4CC(CC(C4)C2)C3)cc1 do in these assays?
KB-3-1 cytotox: inactive; VP16 counter: 5µM*; MCF10A rereplic: 11%; SW480 rereplic: 25%; KB-V1 MDR tox: inactive; RORgamma inh: 2µM*

Results for c1cc(-c2cnn3cc(-c4ccc(OCCN5CCCCC5)cc4)cnc23)ccn1 ?
VP16 counter: 4%; RORgamma inh: 15%

How did CCCn1c(CC)nc([N+](=O)[O-])c1S(=O)(=O)c1ccccc1 do in these assays?
KB-3-1 cytotox: inconclusive; VP16 counter: 18µM*; MCF10A rereplic: 3.7µM*; SW480 rereplic: inconclusive; KB-V1 MDR tox: inactive; RORgamma inh: 7.9µM*

How did C(=N\NC1=Nc2cccc3cccc1c23)/c1ccccn1 do in these assays?
KB-3-1 cytotox: 23µM*; MCF10A rereplic: inconclusive; SW480 rereplic: 14%; KB-V1 MDR tox: inconclusive; RORgamma inh: 0.04µM*

How did CCCCC(CC)CO (stereo not given) do in these assays?
KB-3-1 cytotox: inactive; VP16 counter: -5%; MCF10A rereplic: 7%; SW480 rereplic: -69%; KB-V1 MDR tox: inactive; RORgamma inh: 1%

Results for COc1ccccc1NC(=O)c1c(C)cc(C)nc1SCC(=O)Nc1ccc(C)cc1 ?
KB-3-1 cytotox: inactive; KB-V1 MDR tox: inactive

What do the screens show for `O=C(NCc1ccccc1)C(C1CC1)n1c(=O)c(-c2cc3ccccc3[nH]2)nc2ccccc21` (stereo not given)?
KB-3-1 cytotox: inactive; KB-V1 MDR tox: inactive

How did COc1ccc(C(C)(NC(C)=O)c2nc(-c3cccc4cccnc34)cs2)cc1 (stereo not given) do in these assays?
KB-3-1 cytotox: inactive; KB-V1 MDR tox: inactive

What do the screens show for `CC(C)n1cc(CN2CCCC(C(=O)Nc3cccc(-c4cc5ccccc5[nH]4)c3)C2)cn1` (stereo not given)?
KB-3-1 cytotox: inconclusive; VP16 counter: 3%; MCF10A rereplic: 16µM*; SW480 rereplic: inconclusive; KB-V1 MDR tox: inconclusive; RORgamma inh: -21%

Results for O=C(NC(=S)N1CCN(c2ccccc2)CC1)c1ccccc1 ?
VP16 counter: 1.1µM*; RORgamma inh: 1.4µM*

How did CCN1CCc2nc3sc(C(=O)Nc4cccc(Cl)c4C)c(N)c3cc2C1 do in these assays?
KB-3-1 cytotox: 16µM*; KB-V1 MDR tox: 6.5µM*

How did COc1cc(CNCCc2ccc(F)cc2)ccc1OCc1ccc(Cl)nc1 do in these assays?
KB-3-1 cytotox: inconclusive; VP16 counter: -25%; MCF10A rereplic: 29%; SW480 rereplic: 0%[9.22 µM]; KB-V1 MDR tox: inconclusive; RORgamma inh: 2.2µM*

What do the screens show for `CCCCC(C(=O)NCCC(C)C)N(CCCN1CCOCC1)C(=O)c1snc(C(N)=O)c1N` (stereo not given)?
KB-3-1 cytotox: inactive; VP16 counter: 1%; MCF10A rereplic: 18%; SW480 rereplic: -3%; KB-V1 MDR tox: 9.2µM*; RORgamma inh: 2%

Bioassay records deposited in PubChem by National Center for Advancing Translational Sciences (NCATS).
